The source made the active and inactive calls. Rule for the calls: active = hit-call score of the fitted dose curve at least 0.9, where 1 is the maximum; inactive = score below 0.9.
Experiment: ATG_Ets_CIS: Attagene CIS-FACTORIAL HepG2 Assay for human Erythroblast Transformation Specific (ETS) (AID 2282941)
Conditions: HepG2 ETS cis-reporter transcription, actives raise or lower the signal
Description: ATG_CIS is a cell-based, multiplexed-readout assay that uses HepG2, a human liver cell line, with measurements taken at 24 hours after chemical dosing in a 24-well plate.ATG_Ets_CIS is one of 52 assay component(s) measured or calculated from the ATG_CIS assay. It is designed to make measurements of mRNA induction, a form of inducible reporter, as detected with fluorescence intensity signals by Reverse transcription polymerase chain reaction (RT-PCR) and Capillary electrophoresis technology.Data from the assay component ATG_Ets_CIS was analyzed into 1 assay endpoint. This assay endpoint, ATG_Ets_CIS, was analyzed with bidirectional fitting relative to DMSO as the negative control and baseline of activity. Using a type of inducible reporter, measures of mRNA for gain or loss-of-signal activity can be used to understand the reporter gene at the transcription factor-level as they relate to the gene ETS1. Furthermore, this assay endpoint can be referred to as a primary readout, because this assay has produced multiple assay endpoints where this one serves a reporter gene function. To generalize the intended target to other relatable targets, this assay endpoint is annotated to the dna binding intended target family, where the subfamily is winged helix-turn-helix.
Human liver HepG2 cells are transiently transfected with multiple reporter transcription units (MRTUs) in 6-well plates using FuGene 6 reagent (Roche; 3 ml FuGene/1 mg DNA). The MRTU constructs are regulated by a cis-regulating element (promoter). […] A major difference between the CIS and TRANS system is that in CIS activities of endogenous TFs are measured, whereas the TRANS assay evaluates changes in activities of exogenous, chimeric NR-Gal4 proteins. […] At the end of 24 hour incubation, total RNA was isolated using TriZol reagent (Invitrogen). The isolated RNA is then reverse-transcribed using oligo(dT) primer and Mo-MLV reverse transcriptase (Invitrogen) with DNAse I (Ambion) treatment for 30 min. The one-tenth of the produced cDNA was amplified by PCR using Taq DNA polymerase (Invitrogen) and two reporter sequence-specific primers. The PCR products were fluorescently labeled by primer extension with 6-arboxyfluorescein (6-FAM) 5'-labeled reporter sequence-specific primer (2 min at 95 C, 20 s at 68 C and 10 min at 72 C) and these products were digested with 5U of HpaI (New England Biolabs) for 2h at 37 C. The fragments were purified using Qiaquick PCR columns (Qiagen), analyzed on an ABI 3130xL genetic analyzer (Applied Biosystems) with peak positions identified by using a set of X-rhodamine (ROX)-labeled MapMarker1000 molecular weight standards (BioVentures). The raw capillary electrophoresis data was processed using Attagraph software (Attagene).

outcome, inactive:
Nc1cc([N+](=O)[O-])ccc1O
NCCCCCCN
CCCC(=O)c1cc(O)c(O)cc1O
CC(C)=CCC[C@](C)(O)[C@@H]1CC=C(C)CC1
OCc1cccnc1
COc1cc2ncnc(Nc3cccc(Cl)c3)c2cc1OC
CCCCNC(=O)NS(=O)(=O)c1ccc(C)cc1
COCCOCCOCCOCCOCCO
C=CC(=O)NCOCC(C)C
C=CCOc1nc(OCC=C)nc(OCC=C)n1
CC(CN1c2ccccc2Sc2ccccc21)N(C)C (stereo not given)
O=C1NC(=O)c2ccccc21
O=C(O)CCSCCC(=O)O
Cc1ccc(C(=O)c2cc(O)c(O)c([N+](=O)[O-])c2)cc1
Cc1ccc(C=O)s1
CC(=O)c1c(C)cc(C(C)(C)C)cc1C
CC(=O)Nc1ccc(CC(=O)O)cc1
CC(C)c1ccc(C(C)C)cc1
CCC(C(=O)NC(N)=O)c1ccccc1 (stereo not given)
FC1(F)C(F)(F)C(F)(F)C2(F)C(F)(C1(F)F)C(F)(F)C(F)(F)C1(F)C(F)(F)C(F)(F)C(F)(F)C(F)(F)C12F (stereo not given)
O=C(O)CN(CCN(CC(=O)O)CC(=O)O)CCN(CC(=O)O)CC(=O)O
CCOc1ccccc1OCC
Cc1ccc2ccccc2n1
C=CC(=O)OCC(O)COc1ccccc1 (stereo not given)
O=C[C@H](O)[C@H](O)[C@H](O)CO
Nc1ccc(F)c([N+](=O)[O-])c1
CO[Si](CCCn1c(=O)n(CCC[Si](OC)(OC)OC)c(=O)n(CCC[Si](OC)(OC)OC)c1=O)(OC)OC
C=COCCOCCOCCOC=C
CCCCCCCCCC=O
COc1cc(C)cc(O)c1
CCN(CC)c1ccc(C(=C2C=CC(=[N+](CC)CC)C=C2)c2ccc(S(=O)(=O)O)cc2S(=O)(=O)[O-])cc1
CC(C)OP(=O)(CP(=O)(OC(C)C)OC(C)C)OC(C)C
COc1cc(C(C)(C)C)c(O)c(C(C)(C)C)c1
NC(=O)NC1NC(=O)NC1=O (stereo not given)
NCCOCCO
Clc1ccc(Cl)c(Cl)c1Cl
Clc1sc(Cl)c(Cl)c1Cl
CC(=O)C(=O)O
CC1(C)OC[C@@H]2O[C@@]3(C(=O)O)OC(C)(C)O[C@H]3[C@@H]2O1
Cc1ccc(S)cc1

Reference: PubChem BioAssay (EPA / NIEHS)
